Laboratory results published in PubChem BioAssay AID463190 (Sanford-Burnham Center for Chemical Genomics, 2010).
The campaign covered roughly 330,000 compounds. About 7,300 (2.2%) were called active. Only a selection was taken, and actives are over-represented in it overall. A number with no mark means an inactive call.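 The calls were made as follows: active = inhibition of at least 40%; inactive = the rest.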

Assay: growth inhibitors of tim10-1 mutant yeast, primary screen, luminescence, uHTS (AID 463190);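 also: mutant grown at 25 °C; 0% = DMSO wells with yeast and 100% = wells holding no yeast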
Details: S. cerevisiae tim10-1 ts strain growth, BacTiter-Glo, 24 h; at 20 µM; stronger effect = higher value

SMILES | inhibition
COc1cc(C2C(C(=O)Nc3ccccc3OC)=C(C)Nc3ncnn32)ccc1O (centres undefined) | 8.15%
CCc1nnc(NC(=O)CSc2nnc(-c3ccncc3)n2Cc2ccccc2)s1 | 10.1%
Cc1ccccc1C(=O)N1CCC(C(=O)Oc2ccc(C#N)cc2)CC1 | -2.27%
COc1ccc2nc(NC(=O)NC3CCCCC3)sc2c1 | 21.2%
O=C(NCCc1ccc(F)cc1)c1ccc(S(=O)(=O)N2CCCCC2)cc1 | 41.8% (active)
COc1ccc(Cl)cc1NC(=O)CN1CCN(C(=O)N2CCOCC2)CC1 | 1.52%
CNC(=O)/C(C#N)=C/c1c(F)cccc1Cl | 55.4% (active)
CC(=O)c1ccccc1OCc1ccc(C(=O)c2ccccc2)cc1 | 9.55%
CCOC(=O)/C=C/c1ccc(C(F)(F)F)cc1S(=O)(=O)NC(C)(C)C | 44.1% (active)
Brc1ccc2nc(N3CCCC3)sc2c1 | 22.5%
CCCC(O)(CCC)C(=O)NN(C(=O)CCl)c1cccc(C)c1 | 31.5%
Nc1ccc(-c2nnc(-c3ccc(-c4ccccc4)cc3)o2)cc1 | 45.9% (active)
COc1ccc(/C=C/C(=O)c2ccc(NS(=O)(=O)c3ccc(C)cc3)cc2)cc1O | 31.4%
O=C(Cc1ncc(C(F)(F)F)cc1Cl)Nc1cccc(Br)c1 | 47.5% (active)
COc1cc(C(=O)OCc2cc(=O)n3ccsc3n2)ccc1OC(C)C | -4.26%
CC1OC2C(OC1C)N(S(C)(=O)=O)CCN2S(C)(=O)=O (centres undefined) | 1.46%
Cc1csc(NC(=O)C2=COCCO2)n1 | 6.44%
CN(C)CCCO/N=C(\c1ccccc1)c1ccncc1 | -3.73%
O=C(Cc1nc2ccccc2[nH]c1=O)c1ccc(Cl)cc1 | 5.58%
NS(=O)(=O)c1ccc(N2C(=O)C3C4CC(C(Br)C4Br)C3C2=O)cc1 (centres undefined) | -7.31%

SMILES | inhibition
CN(C)CCN(C(=O)CN1C(=O)c2ccccc2C1=O)c1nc2cc3c(cc2s1)OCCO3 | -13.3%
Cc1cc(C)nc(SCC(=O)N(C)C)n1 | 9.12%
O=C(/C=C/c1ccc(N2CCOCC2)cc1)c1ccccc1 | 36.1%
CCn1c(COc2c(C)cccc2C)nnc1SCc1nc2ccccc2c(=O)[nH]1 | 40.2% (active)
Cn1cc(CN2CCCCC2c2ccccn2)c(-c2ccc3c(c2)OCCO3)n1 (centres undefined) | 9.13%
Cc1oc(C(N)=O)cc1COc1ccc(C(N)=O)cc1 | -9.15%
Cc1ccccc1Nc1nc(N)nc(COC(=O)CCC(=O)c2ccc(F)cc2)n1 | 15.1%
Cc1ccc(S(=O)(=O)N(C)C)cc1NC(=O)c1ccc(-n2cncn2)c([N+](=O)[O-])c1 | -0.831%
NC(=O)c1ccc(CN2CCC(Cc3ccccc3)CC2)cc1 | -11.2%
CCOC(=O)C1(S(=O)(=O)c2ccc(Cl)cc2)CCN(Cc2ccccc2)CC1 | 39.5%
Cc1nn(Cc2ccc(F)cc2)c(C)c1NC(=O)c1cccnc1Cl | -0.56%
Nc1nc2n(n1)C(c1ccco1)CC(c1ccc(Cl)c(Cl)c1)N2 (centres undefined) | 20.9%
COc1ccccc1N1CCN(C(=O)c2ccc(Cl)c(S(=O)(=O)N3CCCC3)c2)CC1 | 22%
CCO[C@H]1OC(C(=O)O)=C[C@@H](C2CCCCC2)[C@@H]1CCCO | -21.3%
CCOc1ccc2oc(C(=O)N(CC)CC(=O)Nc3ccc(NC(C)=O)cc3)c(C)c2c1 | 16.8%
Cc1ccc(C(=O)OC2=CC(=O)CC(C)(C)C2)cc1 | 31%
O=C(NCCCn1ccnc1)/C(=C\c1ccccc1F)NC(=O)c1ccccc1 | -16.4%
Cc1ccc(S(=O)(=O)/N=C(/Nc2ccccn2)c2ccc(Cl)cc2)cc1 | 19.5%
CCOC(=O)c1ccc(N2C(=O)CC(N3CCN(C(=O)c4ccccc4)CC3)C2=O)cc1 (centres undefined) | 20%
CCCCCCCCn1c2c(c(=N)c3c1CCC3)CCCC2 | 49.1% (active)

SMILES | inhibition
Cc1cc(C)n(C(=O)c2ccc(S(=O)(=O)N3CCCC3)cc2)n1 | 17.6%
N/C(=N\OC(=O)CCc1ccccc1)c1ccc(Cl)cc1 | 65.2% (active)
OCCC1CN(Cc2ccccc2-c2ccco2)CCN1Cc1ccsc1 (centres undefined) | 17.5%
CCOC(=O)c1ccc(NC(=O)CS(=O)(=O)c2cn(CC)c3ccccc23)cc1 | 14.8%
COc1ccc(NC(=O)C(CC(C)C)NC(=O)C2CCC(C)CC2)cc1 (centres undefined) | 23.1%
Cc1ccc(C(=O)NNC(=O)CSc2nnc3ccccn23)cc1 | 4.3%
O=C(CCNS(=O)(=O)c1ccc(Br)cc1)NCC1CCCO1 (centres undefined) | 1.09%
Cc1nc(-c2ccccc2)cn2c1nc1ccccc12 | 40.7% (active)
C[C@@H](C(=O)N1CCNCC1)n1cc(CCC(=O)O)nn1 | -7.39%
CC(Cc1cccs1)NC(=O)c1cccc(Cl)c1 (centres undefined) | 21.4%
Cc1ccc(OS(=O)Nc2cccc3nccnc23)cc1 (centres undefined) | 54.6% (active)
O=C(NC1Cc2ccccc2C1)c1cc(COc2cccc(C(F)(F)F)c2)on1 | 18.4%
c1ccc2c(NCC3CCCO3)nc(-c3ccncc3)nc2c1 (centres undefined) | 33.4%
CC(C)(C)OC(=O)C1=C(CO)CS[C@@H]2[C@H](NC(=O)Cc3ccccc3)C(=O)N12 | 9.18%
COC1=C(N2CCOCC2)C(=O)c2ccccc2C1=O | 9.96%
Cc1ccc(C(=O)NC2CCN(C(=O)Nc3ccccc3Cl)CC2)cc1 | -3.39%
Cc1nn(Cc2ccc(Cl)c(Cl)c2)c(C)c1NC(=O)c1cc(C2CC2)on1 | 57% (active)
COC(=O)CSc1nnc(NC(=O)CCc2ccccc2)s1 | 17.2%
O=C(NCc1ccncc1)c1ccc(NS(=O)(=O)c2cccc([N+](=O)[O-])c2)cc1 | -9.55%
